{"source": "the supplement of paper PMC11417369", "note": "± gives the standard deviation of the averaged measurements. Over roughly 25,000 sequences, “ln(normalized median fluorescence intensity)” has its median near 8.6; the highest 2% begin near 10. What follows is part of a selection rich in the highest values, with near analogues and random picks from the rest."}
{"tested_on": "PfAP2-EXP AP2 domain (GST-tagged)", "test": "gcPBM binding intensity (ln(normalized median fluorescence intensity)); higher = stronger DNA binding", "method_in_brief": "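For binding intensity, the highest Masliner-normalised natural-log median intensity across replicate spots of either probe orientation was taken. Protein bound to the array was stained with Alexa488 anti-GST antibody and scanned at 488 nm. The protein, GST-tagged P. falciparum DNA-binding domains from E. coli at about 25 μg on average, had been applied for 1 h to an Agilent 4 × 180k array of primer-extended double-stranded 36-bp intergenic genomic probes and negative controls.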"}
{"sequence": "AAAAAAAACAGACACACACACACATATACATACATA [CACACA_site2665]", "gcPBM binding intensity (ln)": "8.41 ± 0.38"}
{"sequence": "TAACATATTTTTAATACACACTTAAAAAAGTACTTA [CACACA_site4875]", "gcPBM binding intensity (ln)": "8.31 ± 0.34"}
{"sequence": "ATTTATATTTTTTAATGTACATTTATATGTATACAA [XGTACX_site4555]", "gcPBM binding intensity (ln)": "8.78 ± 0.41"}
{"sequence": "AAATATATATATATATGTACACACACACATATAAAT [XGTACX_site847]", "gcPBM binding intensity (ln)": "8.5 ± 0.3"}
{"sequence": "GTAATTTTATATGGTTGTACATATATATATATATAT [XGTACX_site6659]", "gcPBM binding intensity (ln)": "10.2 ± 0.18"}
{"sequence": "GTATATAATTATATATGTACTAAATAAATATTTTTA [XGTACX_site6062]", "gcPBM binding intensity (ln)": "8.29 ± 0.39"}
{"sequence": "ATTTAGAAAAATAAAACACACATATAGATGTAAATA [CACACA_site7853]", "gcPBM binding intensity (ln)": "8.57 ± 0.58"}
{"sequence": "AATACATACATACATACATGCATATATATATATATA [TGCATGCA_site462]", "gcPBM binding intensity (ln)": "10.2 ± 0.14"}
{"sequence": "AATTATCAAAGTCTATACATACATACATACATACAT [GTGCAC_negctrl_site243]", "gcPBM binding intensity (ln)": "8.95 ± 0.23"}
{"sequence": "AGGATACACGGACACACACACATATAGATTTATATA [CACACA_site6552]", "gcPBM binding intensity (ln)": "8.59 ± 0.52"}
{"sequence": "TATATTAATAATAAGTGTACATATATATATATTTTT [XGTACX_site288]", "gcPBM binding intensity (ln)": "8.36 ± 0.3"}
{"sequence": "ATATATATATATATGTGTACTTATATATTTAAAAAA [XGTACX_site1761]", "gcPBM binding intensity (ln)": "10 ± 0.27"}
{"sequence": "TTTAAATAAAATATTACACACTTAGAAAAATATATA [CACACA_site3663]", "gcPBM binding intensity (ln)": "8.38 ± 0.28"}
{"sequence": "AAAAATGGTGTTAACACACACATATAAATAAATATA [CACACA_site6412]", "gcPBM binding intensity (ln)": "8.44 ± 0.35"}
{"sequence": "ATATATATATATATAGTGCAAATAAAAAATAGACAA [GTGCAC_site9796]", "gcPBM binding intensity (ln)": "10.2 ± 0.3"}
{"sequence": "TTTCTTTTTATATTCACACATAAATATATATATATA [CACACA_site6053]", "gcPBM binding intensity (ln)": "9.81 ± 0.28"}
{"sequence": "TGAATAATATACATACGTACATACATATATATAATA [XGTACX_site1302]", "gcPBM binding intensity (ln)": "8.32 ± 0.3"}
{"sequence": "TTTTTTTTTTTGAGGAGGACACAAAAATATGCTACC [XGTACX_site756]", "gcPBM binding intensity (ln)": "8.53 ± 0.26"}
{"sequence": "TTTTTTTTTTTTAATACACACATATATATATTTATT [CACACA_site3994]", "gcPBM binding intensity (ln)": "8.38 ± 0.42"}
{"sequence": "AAAAAAAAAAAAAAAAGTACAAAAAAAAAAAAAAAA [XGTACX_site4549]", "gcPBM binding intensity (ln)": "8.26 ± 0.057"}
{"sequence": "CAACATTTGAAACACACACACATACAAACAAACAAA [CACACA_site3306]", "gcPBM binding intensity (ln)": "8.89 ± 0.47"}
{"sequence": "ATTTATTTTCTGTGTACACATATGTTGGGTATTTTA [CACACA_site5902]", "gcPBM binding intensity (ln)": "9.14 ± 0.45"}
{"sequence": "AAATAAAATACATATAAACACACATATAAACCAACA [CACACA_site8789]", "gcPBM binding intensity (ln)": "8.88 ± 0.61"}
{"sequence": "ATATAGATGCATAATACACACATCAGATAATTAACC [CACACA_site6871]", "gcPBM binding intensity (ln)": "8.64 ± 0.33"}
{"sequence": "TACGTGAAATTATATACACACATAAATATGTCTGTA [CACACA_site3122]", "gcPBM binding intensity (ln)": "8.16 ± 0.36"}
{"sequence": "AAGAAAAAAAAAAAAACACACATATATTTATTTATA [CACACA_site7042]", "gcPBM binding intensity (ln)": "8.06 ± 0.47"}
{"sequence": "ATTTAAAATGGTTATACACACATAAAAGGGGAAATG [CACACA_site2649]", "gcPBM binding intensity (ln)": "8.95 ± 0.57"}
{"sequence": "ATATTTAAATGGATCACACATATATATATATATATA [CACACA_site5255]", "gcPBM binding intensity (ln)": "10.3 ± 0.3"}
{"sequence": "AACTGATTATTTTTTTGTACATATATAATAATATAT [XGTACX_site5953]", "gcPBM binding intensity (ln)": "8.61 ± 0.33"}
{"sequence": "AAAAAAAAAAAAAATACACACATATATATATATATA [CACACA_site85]", "gcPBM binding intensity (ln)": "10.1 ± 0.34"}
{"sequence": "ATAAATATTGGGTGCACACACATAATATATATATAT [CACACA_site2272]", "gcPBM binding intensity (ln)": "10.1 ± 0.21"}
{"sequence": "ATACTTTTAAATTGATGTACTTTATTTATAAGGTGA [XGTACX_site6746]", "gcPBM binding intensity (ln)": "8.38 ± 0.38"}
{"sequence": "TTTTTATATGTTAAGTGTACGTTTACATTTTATACT [XGTACX_site3485]", "gcPBM binding intensity (ln)": "8.63 ± 0.36"}
{"sequence": "AAAAAGGTTATTGGTACACACATATGTATATATATA [CACACA_site552]", "gcPBM binding intensity (ln)": "9.3 ± 0.057"}
{"sequence": "TTTCGTAACTATTTGTGTACATATATATATATATAT [XGTACX_site2920]", "gcPBM binding intensity (ln)": "10.3 ± 0.29"}
{"sequence": "AAAAAATATATATGCACACACAAAAAAACAAATTAA [CACACA_site1278]", "gcPBM binding intensity (ln)": "8.78 ± 0.38"}
{"sequence": "AATCCACAAAGACACACACACACATATATATATATA [CACACA_site1269]", "gcPBM binding intensity (ln)": "10.2 ± 0.35"}
{"sequence": "ATATATATATATATATGTACTAATTAATATTTCGAG [XGTACX_site580]", "gcPBM binding intensity (ln)": "10.2 ± 0.47"}
{"sequence": "AACACTTCTTATTTATGTACTTAATTCCCAACGGAA [XGTACX_site4818]", "gcPBM binding intensity (ln)": "8.87 ± 0.46"}
{"sequence": "TATATATATATATAATGTACATATATATAATATACA [XGTACX_site1552]", "gcPBM binding intensity (ln)": "10.1 ± 0.27"}
{"sequence": "TTAACTCAAGAGTGTACACATATATATATATATATA [CACACA_site4334]", "gcPBM binding intensity (ln)": "10.2 ± 0.47"}
{"sequence": "AATATGTCTATATTTTTTATATGGAAATATTATAAA [GTGCAC_negctrl_site700]", "gcPBM binding intensity (ln)": "7.92 ± 0.39"}
{"sequence": "ATAAAAAAATAAATTAGTACATATATATATATATAT [XGTACX_site6971]", "gcPBM binding intensity (ln)": "10.1 ± 0.35"}
{"sequence": "TTTATGAAACAGTGCACACATAAAAATAAATACATA [CACACA_site5631]", "gcPBM binding intensity (ln)": "9.175 ± 0.035"}
{"sequence": "TATAACAAAATATTCACACATATAAGTAAATAAAGG [CACACA_site5777]", "gcPBM binding intensity (ln)": "8.73 ± 0.28"}
{"sequence": "ATAATAAAAATAAAATGTACATACATAAATATATAT [XGTACX_site6228]", "gcPBM binding intensity (ln)": "8.62 ± 0.28"}
{"sequence": "CAAGAAACAGTGATACGTACACATATATATATATAT [XGTACX_site3229]", "gcPBM binding intensity (ln)": "10.2 ± 0.32"}
{"sequence": "AAAATAATATTTAATACACACATAATTATAATATAA [CACACA_site782]", "gcPBM binding intensity (ln)": "8.48 ± 0.32"}
{"sequence": "GGAAAAGGTATCCGTTCACACATAAATGGATACCAT [CACACA_site5072]", "gcPBM binding intensity (ln)": "8.31 ± 0.4"}
{"sequence": "TTTTTTTGCTCTTTTTATATATATATATATATATAT [GTGCAC_negctrl_site70]", "gcPBM binding intensity (ln)": "10.2 ± 0.46"}
{"sequence": "AATAATAATAGTAATATGTACATATATATATATATA [TGCATGCA_negctrl_site542]", "gcPBM binding intensity (ln)": "10.1 ± 0.33"}
{"sequence": "ATGGGAATATAATTATGTACATATAAAAATTATAAA [XGTACX_site5336]", "gcPBM binding intensity (ln)": "8.62 ± 0.34"}
{"sequence": "CAAAATATTTAAAAAAGTACTTAAAATAAATTCAAA [XGTACX_site6866]", "gcPBM binding intensity (ln)": "8.48 ± 0.38"}
{"sequence": "CATATTTGTTGACACACACACATATTTATATAAATA [CACACA_site7648]", "gcPBM binding intensity (ln)": "8.74 ± 0.4"}
{"sequence": "TTTTATTCCTATTTATTTATATTTTTGTCTTATATC [CACACA_negctrl_site125]", "gcPBM binding intensity (ln)": "8.8 ± 0.43"}
{"sequence": "CTCATAATTTCTGAACGTACGTATTTCTCATTTTTA [XGTACX_site7296]", "gcPBM binding intensity (ln)": "8.83 ± 0.44"}
{"sequence": "ATATATATATACATATGTACATATATATTTATACAT [XGTACX_site2463]", "gcPBM binding intensity (ln)": "9.64 ± 0.33"}
{"sequence": "ATAAGAAGGAACATAAATATATCATAAAAAAAAAAA [GTGCAC_negctrl_site169]", "gcPBM binding intensity (ln)": "8.56 ± 0.35"}
{"sequence": "TATAAAATAAAAGTAAATATATATATATATATATAT [TGCATGCA_negctrl_site208]", "gcPBM binding intensity (ln)": "10.1 ± 0.3"}
{"sequence": "TTTTTTTTTTTCGGGGGTACTAATATATTATTAATA [XGTACX_site7809]", "gcPBM binding intensity (ln)": "10.4 ± 0.34"}
{"sequence": "CACAAATATATACATACACACATATATACACATATA [CACACA_site8024]", "gcPBM binding intensity (ln)": "8.47 ± 0.34"}
{"sequence": "AAAAAAAAAATTAAAACATGCATAAATAAATATATT [TGCATGCA_site866]", "gcPBM binding intensity (ln)": "8.73 ± 0.37"}
{"sequence": "TCTTAATATGGTAATACACACTAATATACTTTTGTT [CACACA_site4969]", "gcPBM binding intensity (ln)": "8.55 ± 0.31"}
{"sequence": "TATAGAAAATTTATATGTACATATATATATATATAT [XGTACX_site4451]", "gcPBM binding intensity (ln)": "10.1 ± 0.44"}
{"sequence": "TAAAGAAATAAATACATACACACATATATATATATA [CACACA_site3363]", "gcPBM binding intensity (ln)": "10.2 ± 0.5"}
{"sequence": "AATACATACATATATACATGCATACATATAAATATA [TGCATGCA_site674]", "gcPBM binding intensity (ln)": "8.64 ± 0.35"}
